CHT block – inhibitors of human choline transporter CHT; CHT-expressing cells, membrane potential dye, choline response; active compounds read low; B-score at 10 µM; 0.86% of 310,000 active;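 active = B-score over 3 SD under the library average, and starting fluorescence ratio not unusually high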;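 note: choline stimulus applied at its EC90 after an EC20 pre-addition; B-score computed on integrated fluorescence ratio after choline addition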
EP2 antag – blocks the human prostaglandin E2 receptor EP2; 0.52% of 260,000 active; inhibition, % at 25 µM; AID 1422; C6 glioma cells expressing human EP2, cAMP TR-FRET; cells stimulated with saturating PGE2; P43116;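 active = percent inhibition above 40 after rounding to a whole number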;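 note: rat C6 glioma host cells with rolipram phosphodiesterase inhibitor present; the protocol text gives 20 µM as final concentration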
Target sequence (P43116 whole entry, looked up): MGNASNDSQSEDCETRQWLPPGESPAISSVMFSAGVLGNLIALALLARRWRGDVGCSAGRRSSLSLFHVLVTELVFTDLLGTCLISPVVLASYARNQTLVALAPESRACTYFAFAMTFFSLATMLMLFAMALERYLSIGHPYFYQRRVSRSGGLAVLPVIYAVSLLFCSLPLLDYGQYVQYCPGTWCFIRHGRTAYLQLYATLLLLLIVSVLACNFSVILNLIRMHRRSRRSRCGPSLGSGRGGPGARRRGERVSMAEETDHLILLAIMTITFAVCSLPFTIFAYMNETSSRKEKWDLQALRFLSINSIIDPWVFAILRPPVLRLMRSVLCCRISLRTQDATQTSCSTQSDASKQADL
CHT allo act – allosterically activates the human high affinity choline transporter | Q9GZV3 | CHT-expressing cells, membrane potential dye, choline EC20; active compounds read high; LV-AA mutant CHT in HEK293 cells | B-score at 10 µM | 0.49% of 310,000 active | AID 488977;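 active = initial fluorescence not abnormally high and integrated response B-score, plate-corrected, over 3 SD above library mean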
EP2 mod – modulators of human EP2 prostaglandin E2 receptor | AID 940 | 0.83% of 260,000 active | P43116 | EP2-expressing cells, cAMP HTRF FRET, PGE2 co-stimulation | induction, % at 25 µM;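 active = compounds whose cAMP rise, as percent of the full-agonist control response, exceeds 60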;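 note: rat C6 glioma line stably carrying human EP2 under a CMV promoter; the protocol text gives 20 µM as final concentration; 100% = response of wells given 1 µM PGE2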
* hit, by the source's call; i = inactive; . = no result shown; ! = repeats disagree. An excerpt weighted towards active compounds, which were near 2% of everything screened.

SMILES | CHT block | EP2 antag | CHT allo act | EP2 mod
CC1=C(C#N)c2nc(N)c(C#N)c(C)c2/C1=C\c1cccc(Cl)c1 | . | 50* | . | -144
CCOc1ccccc1NC(=O)CSc1nnnn1-c1cccc(OC)c1 | . | 10 | . | -20
COc1ccc(OC)c(C(=O)CN2CCN(S(=O)(=O)c3ccc(Br)cc3)CC2)c1 | -6.5* | 13 | i | -13
CN1C(=O)/C(=C2\SC(=S)N(CCCCCC(=O)O)C2=O)c2ccccc21 | i | 5 | i | 75*
CCOC(=O)c1cc2occc2n1Cc1ccc(F)cc1 | i | 13 | i | 85*!
CCOC(=O)c1cc([N+](=O)[O-])c([N+](=O)[O-])cc1NC(C)=O | -5.9* | 33 | i | -52
O=C(O)c1ccc(N/N=C/c2cn(Cc3ccccc3F)c3ccccc23)cc1 | i | 5 | i | 87*
CC1CCCCN1C(=O)COc1ccc(Cl)cc1Cl (stereo unspecified) | . | 17 | . | 12
Nc1scn[n+]1Cc1cccc2cccnc12 | i | 4 | i | 7
Cc1cc(C(F)(F)F)n2nc(C(=O)N3CCc4c(nc[nH]c4=O)C3)cc2n1 | . | 5 | . | 23
C=CCn1c(SCC(=O)c2cc(C)n(CCOC)c2C)nc2sc(C)c(C)c2c1=O | i | 42* | i | -39
CC(=O)n1c(-c2ccccc2)c(CO)c2ccccc21 | i | . | i | .
CCc1nn(CC(=O)N2CCc3ccccc3C2)c(=O)c2cc3ccsc3n12 | . | . | . | 9
COc1c(/C=C2\SC(=Nc3ccccc3Cl)NC2=O)cccc1[N+](=O)[O-] | i | . | i | .
COC(=O)C1=CN(Cc2ccccc2)C=C(C(=O)OC)C1c1ccc(O)c(OC)c1 | i | . | i | .
Cc1ccccc1C(=O)Nc1ccc(N2CCN(C(=O)C(C)C)CC2)c(Cl)c1 | . | 10 | . | -28
CC(C)[C@H](Cn1nc(-c2ccc(F)c(F)c2)ccc1=O)NC(=O)c1cccnc1 | . | 9 | . | -9
CCOc1ccc(NC(=O)N2CCC(C(=O)c3cccc(Cl)c3)CC2)cc1 | . | 4 | . | -46
CC(=O)Nc1ccc(NC(=O)CCCSc2nc3ccccc3s2)cc1 | i | 6 | i | -64
O=C(c1cccc(Cl)c1)N1CCN(c2ccccn2)CC1 | i | 11 | i | -5
Cn1cccc1-c1nc2ccc(NC(=O)c3cccs3)cc2[nH]1 | i | 48* | i | -12
CC(=O)OCCCNc1cc(Sc2ccc(C)cc2)c2nonc2c1[N+](=O)[O-] | i | 5 | i | 6
COc1cccc(-c2nc(C=O)cs2)c1 | -5* | 3 | i | -19
CCCC(c1nnnn1C1CCCCC1)N(Cc1ccco1)Cc1cc2cc(C)c(C)cc2[nH]c1=O (stereo unspecified) | . | 8 | . | 72*
COC(=O)c1c(NC(=O)C(C)C)sc(C(=O)Nc2cccc(C)c2C)c1C | . | 9 | . | 5
SMILES | CHT block | EP2 antag | CHT allo act | EP2 mod
Clc1ccc(/C=C/c2nc(Cl)c(-c3ccc(Cl)cc3)c(Cl)n2)cc1 | i | 43*! | i | 18
CSc1nc(-c2ccccc2)nc2c1COC(C)(C)C2 | i | 12 | i | 64*
CC(C)OC(=O)C(C)Nc1n[nH]c(=S)[nH]c1=O (stereo unspecified) | . | 105* | . | -46
CCN(CC)C(=O)CSc1nc2c(C)cc(C)cc2cc1C#N | . | 11 | . | 15
CC(=O)c1sc(C(C)(C)C)cc1NC(=O)c1ccccc1C(=O)O | i | 20 | i | 77*
C(=N\N1CCN(C2c3ccccc3-c3ccccc32)CC1)/c1ccccn1 | i | 9 | i | 22
CCc1cc2ccc(OC)cc2nc1SCC(=O)Nc1c(C)cccc1C | . | 21 | . | 64*
O=C(Cc1cc(=O)oc2cc(O)ccc12)NCC1CCC(C(=O)O)CC1 (stereo unspecified) | i | 12 | i | 64*
O=C(CNC(=O)c1ccc(Cl)cc1)OC1CCOC1=O (stereo unspecified) | i | 5 | i | -3
CO[C@@H]1/C=C\O[C@]2(C)Oc3c(C)c(O)c4c(O)c(cc(O)c4c3C2=O)NC(=O)C(C)=C/C=C\[C@H](C)[C@@H](O)[C@H](C)[C@H](O)[C@H](C)[C@H](OC(C)=O)[C@@H]1C | . | 45* | . | 38
COC(=O)c1cccc(NC(=O)CSc2nc(C)nc3sc(C)c(C)c23)c1 | . | 4 | . | 2
CCn1c(SCC(=O)Nc2sc(C)c(C)c2C#N)nc2sc3c(c2c1=O)CCC3 | . | 15 | . | 69*
COc1ccc(C(=O)CSc2nc3sc4c(c3c(=O)n2C)CCCC4)cc1 | . | 14 | . | -164
Cc1cc2c(o1)c1cnn(CC(=O)N3CCCC3)c(=O)c1n2C | . | . | . | -27
O=C(CN1N=C(c2ccccc2)Cn2c(cc3sccc32)C1=O)NC1CCC1 | . | 4 | . | -35

Screening data (PubChem BioAssay)
